Where “and” joins values, the source holds several entries; their conditions need not be identical. Identical values can stand only once. In all, about 5,500 compounds went through this assay and about 2,000 (36%) were called active. Inconclusive results (about 18%) are left out. No stated cut-off is given here; in the data, active means normalized growth mostly below about 0.91 (no sharp cut-off); inconclusive means no clear call, values can overlap the other calls; inactive means mostly above about 0.92. The list shows a part of the results.
Test: chemical genetic growth profiling, strain panel (AID 1159580);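 further: tested at 20 µM; growth read once vehicle control cultures reached saturation at 30 °C; 1 = growth at the plate median or of vehicle wells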
Settings: S. cerevisiae deletion strains, growth OD

COc1ccc(C(=O)c2ccccc2O)c(O)c1
normalized growth (locus YAL013W, strain DEP1, stronger effect = lower value): 0.91 (inactive) | normalized growth (locus YAL021C, strain ccr4, stronger effect = lower value): 0.992 (inactive) | normalized growth (locus YAL026C, strain drs2, stronger effect = lower value): 0.815 (active) | normalized growth (locus YAL030W, strain snc1, stronger effect = lower value): 0.894 (active) | normalized growth (locus YBL061C, strain skt5, stronger effect = lower value): 0.818 (active) | normalized growth (locus YBR009C, strain hhf1, stronger effect = lower value): 0.806 (active) | normalized growth (locus YBR021W, strain FUR4, stronger effect = lower value): 0.817 (active) | normalized growth (locus YBR023C, strain chs3, stronger effect = lower value): 0.867 (active) | normalized growth (locus YBR171W, strain sec66, stronger effect = lower value): 0.823 (active) | normalized growth (locus YBR229C, strain ROT2, stronger effect = lower value): 0.95 (inactive) | normalized growth (locus YBR231C, strain swc5, stronger effect = lower value): 0.887 (active) | normalized growth (locus YBR279W, strain paf1, stronger effect = lower value): 0.902 (active) | normalized growth (locus YCL011C, strain gbp2, stronger effect = lower value): 0.876 (active) | normalized growth (locus YCL016C, strain dcc1, stronger effect = lower value): 0.905 (active) | normalized growth (locus YCL029C, strain bik1, stronger effect = lower value): 0.929 (inactive) | normalized growth (locus YCL061C, strain MRC1, stronger effect = lower value): 0.888 (active) | normalized growth (locus YCL069W, strain vba3, stronger effect = lower value): 0.869 (active) | normalized growth (locus YCR088W, strain abp1, stronger effect = lower value): 0.888 (active) | normalized growth (locus YDL005C, strain med2, stronger effect = lower value): 0.918 (inactive) | normalized growth (locus YDL035C, strain GPR1, stronger effect = lower value): 0.962 (inactive) | normalized growth (locus YDL040C, strain nat1, stronger effect = lower value): 0.893 (active) | normalized growth (locus YDL074C, strain BRE1, stronger effect = lower value): 0.845 (inactive) | normalized growth (locus YDL101C, strain DUN1, stronger effect = lower value): 0.944 (inactive) | normalized growth (locus YDL134C, strain PPH21, stronger effect = lower value): 0.933 (inactive) | normalized growth (locus YDL185W, strain tfp1, stronger effect = lower value): 0.921 (inactive) | normalized growth (locus YDL192W, strain arf1, stronger effect = lower value): 0.915 (active) | normalized growth (locus YDR001C, strain nth1, stronger effect = lower value): 0.888 (active) | normalized growth (locus YDR069C, strain doa4, stronger effect = lower value): 0.912 (inactive) | normalized growth (locus YDR101C, strain arx1, stronger effect = lower value): 0.949 (inactive) | normalized growth (locus YDR137W, strain rgp1, stronger effect = lower value): 0.43 (active) | normalized growth (locus YDR150W, strain NUM1, stronger effect = lower value): 0.961 (inactive) | normalized growth (locus YDR159W, strain sac3, stronger effect = lower value): 0.757 (active) | normalized growth (locus YDR162C, strain NBP2, stronger effect = lower value): 0.926 (inactive) | normalized growth (locus YDR195W, strain ref2): 1.2 [resistant] (active) | normalized growth (locus YDR297W, strain sur2, stronger effect = lower value): 0.878 (active) | normalized growth (locus YDR318W, strain mcm21, stronger effect = lower value): 0.91 (active) | normalized growth (locus YDR334W, strain swr1, stronger effect = lower value): 0.89 (active) | normalized growth (locus YDR335W, strain msn5, stronger effect = lower value): 0.889 (active) | normalized growth (locus YDR388W, stronger effect = lower value): 0.92 (active) | normalized growth (locus YDR392W, strain spt3, stronger effect = lower value): 0.417 (active) | normalized growth (locus YDR502C, strain sam2, stronger effect = lower value): 0.871 (active) | normalized growth (locus YEL003W, strain gim4, stronger effect = lower value): 0.83 (active) | normalized growth (locus YEL037C, strain rad23, stronger effect = lower value): 0.874 (active) | normalized growth (locus YEL061C, strain CIN8 (second series), stronger effect = lower value): 0.874 (active) | normalized growth (locus YEL061C, strain CIN8, stronger effect = lower value): 0.952 (inactive) | normalized growth (locus YER015W, strain faa2, stronger effect = lower value): 0.876 (active) | normalized growth (locus YER016W, strain bim1, stronger effect = lower value): 0.883 (active) | normalized growth (locus YER110C, stronger effect = lower value): 0.913 (inactive) | normalized growth (locus YER111C, strain swi4, stronger effect = lower value): 0.885 (active) | normalized growth (locus YER155C, strain BEM2 (second series), stronger effect = lower value): 0.444 (active) | normalized growth (locus YER155C, strain BEM2, stronger effect = lower value): 0.949 (inactive) | normalized growth (locus YER167W, strain BCK2, stronger effect = lower value): 0.951 (inactive) | normalized growth (locus YFR010W, strain ubp6, stronger effect = lower value): 0.902 (inactive) | normalized growth (locus YGL078C, strain dbp3, stronger effect = lower value): 0.947 (inactive) | normalized growth (locus YGL086W, strain mad1, stronger effect = lower value): 0.932 (inactive) | normalized growth (locus YGL167C, strain pmr1, stronger effect = lower value): 0.843 (active) | normalized growth (locus YGL173C, strain kem1, stronger effect = lower value): 0.817 (active) | normalized growth (locus YGL227W, strain vid30, stronger effect = lower value): 0.879 (active) | normalized growth (locus YGL240W, strain doc1, stronger effect = lower value): 0.734 (active) | normalized growth (locus YGL248W, strain PDE1, stronger effect = lower value): 0.876 (active) | normalized growth (locus YGL253W, strain hxk2, stronger effect = lower value): 0.799 (active) | normalized growth (locus YGR078C, strain PAC10, stronger effect = lower value): 0.903 (inactive) | normalized growth (locus YGR135W, strain pre9, stronger effect = lower value): 0.822 (active) | normalized growth (locus YGR229C, strain SMI1, stronger effect = lower value): 0.894 (inactive) | normalized growth (locus YGR252W, strain gcn5, stronger effect = lower value): 0.751 (active) | normalized growth (locus YHR013C, strain ard1, stronger effect = lower value): 0.725 (active) | normalized growth (locus YHR027C, strain rpn1, stronger effect = lower value): 0.883 (active) | normalized growth (locus YHR030C, strain SLT2, stronger effect = lower value): 0.922 (inactive) and 0.947 (inactive) | normalized growth (locus YHR079C, strain IRE1 (second series), stronger effect = lower value): 0.932 (inactive) | normalized growth (locus YHR079C, strain IRE1, stronger effect = lower value): 0.957 (inactive) | normalized growth (locus YHR094C, strain hxt1, stronger effect = lower value): 0.933 (inactive) | normalized growth (locus YHR129C, strain ARP1, stronger effect = lower value): 0.949 (inactive) | normalized growth (locus YHR142W, strain chs7, stronger effect = lower value): 0.722 (active) | normalized growth (locus YHR200W, strain rpn10, stronger effect = lower value): 0.937 (inactive) | normalized growth (locus YIL066C, strain RNR3, stronger effect = lower value): 0.946 (inactive) | normalized growth (locus YIL073C, strain SPO22, stronger effect = lower value): 0.84 (inactive) | normalized growth (locus YIL125W, strain kgd1, stronger effect = lower value): 0.943 (inactive) | normalized growth (locus YIR030C, strain dcg1, stronger effect = lower value): 0.918 (active) | normalized growth (locus YJL092W, strain hpr5, stronger effect = lower value): 0.876 (active) | normalized growth (locus YJL095W, strain BCK1 (second series), stronger effect = lower value): 0.727 (active) | normalized growth (locus YJL095W, strain BCK1, stronger effect = lower value): 0.676 (active) and 0.932 (inactive) | normalized growth (locus YJL115W, strain asf1, stronger effect = lower value): 0.91 (inactive) | normalized growth (locus YJL129C, strain trk1, stronger effect = lower value): 0.8 (active) | normalized growth (locus YJL134W, strain LCB3, stronger effect = lower value): 0.953 (inactive) | normalized growth (locus YJL154C, strain vps35, stronger effect = lower value): 0.884 (active) | normalized growth (locus YJL164C, strain tpk1, stronger effect = lower value): 0.798 (active) | normalized growth (locus YJL166W, strain qcr8, stronger effect = lower value): 0.881 (active) | normalized growth (locus YJL168C, strain set2, stronger effect = lower value): 0.938 (inactive) | normalized growth (locus YJL187C, strain SWE1 (second series), stronger effect = lower value): 0.896 (inactive) | normalized growth (locus YJL187C, strain SWE1, stronger effect = lower value): 0.88 (active) | normalized growth (locus YJR043C, strain POL32, stronger effect = lower value): 0.976 (inactive)
